# Laboratory results published in the supplement of paper PMC8728848.
# This is one part of a sample in which the strongest signals are shown more often than they occur.
# B1: PX15618A-bth-503-24-503 (Bacteroides thetaiotaomicron) (protein)
# chain: NKSEDKLSGDDFWAQGNETNAEAFLLSIYNSFRNATMSQRPFLTYSGDMRCAPITAYSTGDKYVAYLANNDMGELRNTYPDDARGGLIMQWDVFYTAIQDANILLAEIDKVPGMDELKRSRFKAEAIFMRSLSYFFIVRAFGDVPYYTNAYNEAPLPRTNMVIVLQNCLADLQPLLDDDPGAEVLPWSYSSYSSKGIRASRGSVIALMMHINLWLVQFDAQNKEQYYRNVVSLGEELERNNGAYSLLDINRSSVIFAGGSDEGLFEIAQNINFNEIFMMNAKFSDNVSYSCLNKSMPLFCYSGDYLMTLFPMYEDDARKELWFDEKIYSTSVSSSAPKEIKKFWNIDTYGNGTITSNSGNQIVFRYAGALLLYAEALAALGTNDTKACELLNRVRNRAHASEINTSGSELMDAIFWERCRELIGEGHYYYDLVRTGKVYNRNYCMNPMTRTNFNVGAWTWPIHRNALKNNTQIGLNLFWE
# What was measured:
# Assay in all cases: glycan array binding signal (z-score within array); higher = stronger binding
# Details in all cases: glycan notation: IUPAC condensed, linker removed
# [1] = biological target: Fuc(a1-2)Gal(b1-4)GlcNAc(b1-2)Man
# In short: (§1)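 From the Consortium for Functional Glycomics database, 3228 arrays were curated, keeping only those whose protein sequence was available. Binding is given as a within-array Z-score averaged across arrays sharing a protein sequence and across linkers. Negative Z-scores can be read as non-binding.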
# [2] = biological target: Fuc(a1-2)Gal(b1-4)GlcNAc(b1-2)Man(a1-3)[Fuc(a1-2)Gal(b1-4)GlcNAc(b1-2)Man(a1-6)]Man(b1-4)GlcNAc(b1-4)GlcNAc
# In short: as §1
# [3] = biological target: Fuc(a1-2)Gal(b1-4)[Fuc(a1-3)]GlcNAc(b1-2)Man(a1-3)[Fuc(a1-2)Gal(b1-4)[Fuc(a1-3)]GlcNAc(b1-2)Man(a1-6)]Man(b1-4)GlcNAc(b1-4)[Fuc(a1-6)]GlcNAc
# In short: as §1
# Fuc(a1-2)Gal6S(b1-4)Glc = biological target: Fuc(a1-2)Gal6S(b1-4)Glc
# In short: as §1
# [4] = biological target: Fuc(a1-2)[Gal(a1-3)]Gal(b1-3)GlcNAc(b1-2)Man(a1-3)[Fuc(a1-2)[Gal(a1-3)]Gal(b1-3)GlcNAc(b1-2)Man(a1-6)]Man(b1-4)GlcNAc(b1-4)GlcNAc
# In short: as §1
# [5] = biological target: Fuc(a1-2)[GalNAc(a1-3)]Gal(b1-3)GlcNAc
# In short: as §1
# [6] = biological target: Fuc(a1-2)[GalNAc(a1-3)]Gal(b1-4)Glc
# In short: as §1
# [7] = biological target: Fuc(a1-3)[Gal(b1-4)]GlcNAc(b1-2)Man(a1-3)[Fuc(a1-3)[Gal(b1-4)]GlcNAc(b1-2)Man(a1-6)]Man(b1-4)GlcNAc(b1-4)GlcNAc
# In short: as §1
# [8] = biological target: Gal(a1-3)Gal(b1-3)[Fuc(a1-4)]GlcNAc(b1-2)Man(a1-3)[Gal(a1-3)Gal(b1-3)[Fuc(a1-4)]GlcNAc(b1-2)Man(a1-6)]Man(b1-4)GlcNAc(b1-4)GlcNAc
# In short: as §1
# [9] = biological target: Gal(a1-3)[Gal(a1-4)]Gal(b1-4)GlcNAc
# In short: as §1
# [10] = biological target: Gal(b1-3)GlcNAc(b1-2)[Gal(b1-3)GlcNAc(b1-6)]Man(a1-6)[Gal(b1-3)GlcNAc(b1-2)Man(a1-3)]Man(b1-4)GlcNAc(b1-4)GlcNAc
# In short: as §1
# [11] = biological target: Gal(b1-3)GlcNAc(b1-6)GalNAc
# In short: as §1
# [12] = biological target: Gal(b1-3)[Fuc(a1-4)]GlcNAc
# In short: as §1
# Gal(b1-4)GlcNAc(b1-2)Man = biological target: Gal(b1-4)GlcNAc(b1-2)Man
# In short: as §1
# [13] = biological target: Gal(b1-4)GlcNAc(b1-2)Man(a1-3)[Gal(b1-4)GlcNAc(b1-2)Man(a1-6)]Man(b1-4)GlcNAc(b1-4)[Fuc(a1-6)]GlcNAc
# In short: as §1
# [14] = biological target: Gal(b1-4)GlcNAc(b1-2)Man(a1-6)[Man(a1-3)]Man(b1-4)GlcNAc(b1-4)GlcNAc
# In short: as §1
# [15] = biological target: Gal(b1-4)GlcNAc(b1-3)Gal(b1-4)GlcNAc(b1-3)Gal(b1-4)GlcNAc(b1-3)Gal(b1-4)GlcNAc(b1-3)Gal(b1-4)GlcNAc(b1-2)Man(a1-3)[Gal(b1-4)GlcNAc(b1-3)Gal(b1-4)GlcNAc(b1-3)Gal(b1-4)GlcNAc(b1-3)Gal(b1-4)GlcNAc(b1-3)Gal(b1-4)GlcNAc(b1-2)Man(a1-6)]Man(b1-4)GlcNAc(b1-4)GlcNAc
# In short: as §1
# [16] = biological target: Gal(b1-4)GlcNAc(b1-3)Gal(b1-4)GlcNAc(b1-3)Gal(b1-4)GlcNAc(b1-3)Gal(b1-4)GlcNAc(b1-3)Gal(b1-4)GlcNAc(b1-3)Gal(b1-4)GlcNAc(b1-2)Man(a1-3)[Gal(b1-4)GlcNAc(b1-3)Gal(b1-4)GlcNAc(b1-3)Gal(b1-4)GlcNAc(b1-3)Gal(b1-4)GlcNAc(b1-3)Gal(b1-4)GlcNAc(b1-3)Gal(b1-4)GlcNAc(b1-2)Man(a1-6)]Man(b1-4)GlcNAc(b1-4)GlcNAc
# In short: as §1
# [17] = biological target: Gal(b1-4)GlcNAc(b1-3)Gal(b1-4)GlcNAc(b1-3)GalNAc
# In short: as §1
# Gal3S6S(b1-4)GlcNAc = biological target: Gal3S6S(b1-4)GlcNAc
# In short: as §1
# [18] = biological target: GalNAc3S(b1-4)[Fuc(a1-3)]GlcNAc
# In short: as §1
# [19] = biological target: GlcA3S(b1-3)Gal(b1-4)GlcNAc(b1-2)Man
# In short: as §1
# [20] = biological target: GlcNAc(a1-4)Gal(b1-4)GlcNAc(b1-3)Gal(b1-4)GlcNAc(b1-3)Gal(b1-4)GlcNAc
# In short: as §1
# [21] = biological target: GlcNAc(b1-2)Man(a1-3)[GlcNAc(b1-4)][GlcNAc(b1-2)Man(a1-6)]Man(b1-4)GlcNAc(b1-4)GlcNAc
# In short: as §1
# [22] = biological target: GlcNAc(b1-2)[GlcNAc(b1-4)]Man(a1-3)[GlcNAc(b1-2)Man(a1-6)]Man(b1-4)GlcNAc(b1-4)GlcNAc
# In short: as §1
# GlcNAc(b1-3)Gal(b1-4)Glc = biological target: GlcNAc(b1-3)Gal(b1-4)Glc
# In short: as §1
# [23] = biological target: GlcNAc(b1-3)Gal(b1-4)GlcNAc(b1-3)Gal(b1-4)GlcNAc
# In short: as §1
# [24] = biological target: GlcNAc(b1-3)Gal(b1-4)GlcNAc(b1-3)Gal(b1-4)GlcNAc(b1-3)Gal(b1-4)GlcNAc(b1-2)Man(a1-3)[GlcNAc(b1-3)Gal(b1-4)GlcNAc(b1-3)Gal(b1-4)GlcNAc(b1-3)Gal(b1-4)GlcNAc(b1-2)Man(a1-6)]Man(b1-4)GlcNAc(b1-4)[Fuc(a1-6)]GlcNAc
# In short: as §1
# [25] = biological target: GlcNAc(b1-3)Gal(b1-4)GlcNAc(b1-3)GalNAc
# In short: as §1
# Kdn(a2-6)Gal(b1-4)GlcNAc = biological target: Kdn(a2-6)Gal(b1-4)GlcNAc
# In short: as §1
# [26] = biological target: Man(a1-2)Man(a1-3)[Man(a1-2)Man(a1-6)]Man
# In short: as §1
# [27] = biological target: Man(a1-3)[Man(a1-6)]Man(a1-6)[Man(a1-3)]Man(b1-4)GlcNAc(b1-4)GlcNAc
# In short: as §1
# MurNAc(b1-4)GlcNAc = biological target: MurNAc(b1-4)GlcNAc
# In short: as §1
# [28] = biological target: Neu5Ac(a2-3)Gal(b1-3)GalNAc
# In short: as §1
# [29] = biological target: Neu5Ac(a2-3)Gal(b1-3)]Neu5Ac(a2-3)Gal(b1-4)]GlcNAc
# In short: as §1
# [30] = biological target: Neu5Ac(a2-3)Gal(b1-4)GlcNAc(b1-2)[Neu5Ac(a2-3)Gal(b1-4)GlcNAc(b1-4)]Man(a1-3)[GlcNAc(b1-4)][Neu5Ac(a2-3)Gal(b1-4)GlcNAc(b1-4)Man(a1-6)]Man(b1-4)GlcNAc(b1-4)GlcNAc
# In short: as §1
# [31] = biological target: Neu5Ac(a2-3)Gal(b1-4)GlcNAc(b1-3)Gal(b1-4)GlcNAc(b1-3)GalNAc
# In short: as §1
# [32] = biological target: Neu5Ac(a2-3)[GalNAc(b1-4)]Gal(b1-4)Glc
# In short: as §1
# [33] = biological target: Neu5Ac(a2-6)Gal(b1-4)GlcNAc(b1-2)Man(a1-3)[Neu5Ac(a2-6)Gal(b1-4)GlcNAc(b1-2)Man(a1-6)]Man(b1-4)GlcNAc(b1-4)GlcNAc
# In short: as §1
# [34] = biological target: Neu5Ac(a2-8)Neu5Gc(a2-3)Gal(b1-4)GlcNAc
# In short: as §1
# Neu5Gc(a2-3)Gal(b1-4)Glc = biological target: Neu5Gc(a2-3)Gal(b1-4)Glc
# In short: as §1
# [35] = biological target: Neu5Gc(a2-6)Gal(b1-4)GlcNAc
# In short: as §1
binder,measurement,setting,value
B1,glycan array binding signal (z-score),[1],-0.103
same,glycan array binding signal (z-score),[2],2.2
same,glycan array binding signal (z-score),[3],0.352
same,glycan array binding signal (z-score),Fuc(a1-2)Gal6S(b1-4)Glc,2.77
same,glycan array binding signal (z-score),[4],-0.62
same,glycan array binding signal (z-score),[5],-0.665
same,glycan array binding signal (z-score),[6],-0.32
same,glycan array binding signal (z-score),[7],-0.28
same,glycan array binding signal (z-score),[8],6.49
same,glycan array binding signal (z-score),[9],3.72
same,glycan array binding signal (z-score),[10],2.47
same,glycan array binding signal (z-score),[11],2.58
same,glycan array binding signal (z-score),[12],-0.361
same,glycan array binding signal (z-score),Gal(b1-4)GlcNAc(b1-2)Man,-0.307
same,glycan array binding signal (z-score),[13],0.092
same,glycan array binding signal (z-score),[14],12.1
same,glycan array binding signal (z-score),[15],2.83
same,glycan array binding signal (z-score),[16],2.95
same,glycan array binding signal (z-score),[17],-0.08
same,glycan array binding signal (z-score),Gal3S6S(b1-4)GlcNAc,3.43
same,glycan array binding signal (z-score),[18],-0.361
same,glycan array binding signal (z-score),[19],-0.619
same,glycan array binding signal (z-score),[20],-0.188
same,glycan array binding signal (z-score),[21],-0.381
same,glycan array binding signal (z-score),[22],-0.803
same,glycan array binding signal (z-score),GlcNAc(b1-3)Gal(b1-4)Glc,-0.199
same,glycan array binding signal (z-score),[23],-0.161
same,glycan array binding signal (z-score),[24],0.037
same,glycan array binding signal (z-score),[25],0.059
same,glycan array binding signal (z-score),Kdn(a2-6)Gal(b1-4)GlcNAc,0.229
same,glycan array binding signal (z-score),[26],-0.505
same,glycan array binding signal (z-score),[27],0.524
same,glycan array binding signal (z-score),MurNAc(b1-4)GlcNAc,0.506
same,glycan array binding signal (z-score),[28],-0.436
same,glycan array binding signal (z-score),[29],0.09
same,glycan array binding signal (z-score),[30],-0.189
same,glycan array binding signal (z-score),[31],-0.707
same,glycan array binding signal (z-score),[32],-0.82
same,glycan array binding signal (z-score),[33],-0.217
same,glycan array binding signal (z-score),[34],13.7
same,glycan array binding signal (z-score),Neu5Gc(a2-3)Gal(b1-4)Glc,-0.471
same,glycan array binding signal (z-score),[35],-0.58
